Laboratory results as given in PubChem BioAssay (Tox21).
Records with an inconclusive call do not appear. Activity calls are given as the source filed them. Unless noted, calls follow the shape of the full dose curve.

What was measured:
[1] = Nuclear factor erythroid 2-related factor 2/antioxidant responsive element (Nrf2/ARE) small molecule agonists: qHTS cell viability counter screen in human keratinocytes (AID 1919968; active = well fitted curve in the direction sought with a large enough effect in the repeat runs; an effect the other way counts as inactive or inconclusive; also: nearly all actives have a fitted effect of over 55% in size)
In short: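 KeratinoSens cells (HaCaT keratinocytes stably carrying an ARE-luciferase reporter) were seeded at 1,500 cells/well and rested 5 h at 37 C/5% CO2. They were then exposed to compounds in DMSO for 23 h. Viability was read by CellTiter-Fluor fluorescence after 1 h.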

[2] = Nuclear factor erythroid 2-related factor 2/antioxidant responsive element (Nrf2/ARE) small molecule agonists: luciferase reporter gene qHTS assay in human keratinocytes (AID 1919969); also: nearly all actives have a fitted effect of over 35% in size; also: potency is read from the fitted curve at half-maximal effect
[3] = molecular target: Gonadotropin-releasing hormone receptor (Homo sapiens) (UniProt P30968); assay: Human gonadotropin-releasing hormone receptor (GnRHR) small molecule agonists, calcium flux assay in GnRHR-HEK293 cells (AID 1920063); also: nearly all actives have a fitted effect of over 35% in size
In short: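 HEK293 cells stably expressing human GnRHR were plated 18 h at 37 °C, loaded with calcium dye 1 h at 37 °C, then given compound in agonist mode; fluorescence (Ex/Em 480/540) read kinetically for 3 min at 1 s intervals.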

[4] = molecular target: KiSS-1 receptor (Homo sapiens) (UniProt Q969F8); assay: Human kisspeptin (KISS1R) small molecule agonists, calcium flux assay in KISS1R-HEK293 cells (AID 1920064; active = well fitted curve in the direction sought with a large enough effect in the repeat runs; an effect the other way counts as inactive or inconclusive)
In short: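 HEK293 cells stably expressing human KISS1R were plated 18 h at 37 °C, loaded with calcium dye for 1 h at 37 °C, then given compound by pin tool. Fluorescence (Ex/Em 480/540) was read kinetically for 3 min.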

[5] = p53 small molecule agonists, cell-based qHTS assay with human liver microsomes (AID 1963577);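 also: p53 response element beta-lactamase reporter cells with liver microsomes plus NADPH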
In short: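 Steps: plate p53RE-bla cells, incubate 5 h at 37 C; add compound in DMSO; add microsomes (0.5 mg/mL final) and NADPH (0.5 mg/mL final); incubate 16 h at 37 C; add LiveBLAzer, 2 h RT; read fluorescence.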

[6] = p53 small molecule agonists, cell-based qHTS assay with rat liver microsomes (AID 1963578)
In short: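 Metabolic activation is supplied by rat liver microsomes with NADPH (each 0.5 mg/mL final). p53RE-bla cells incubate with compound 16 h at 37 C; reporter activity is measured by LiveBLAzer fluorescence.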

[7] = p53 small molecule agonists, cell-based qHTS assay with human liver microsomes: qHTS cell viability counter screen (AID 1963579); also: nearly all actives have a fitted effect of over 45% in size
In short: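 After the 460/530 nm beta-lactamase read, CellTiter-Glo was added to the same wells and luminescence measured after 30 min at room temperature, giving viability of p53RE-bla cells treated 16 h with compounds plus microsomes and NADPH.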

[8] = p53 small molecule agonists, cell-based qHTS assay with rat liver microsomes: qHTS cell viability counter screen (AID 1963580); also: nearly all actives have a fitted effect of over 45% in size
In short: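 p53RE-bla HCT-116 cells were exposed 16 h at 37 C to compounds with rat liver microsomes (0.5 mg/mL) and NADPH (0.5 mg/mL). Viability was measured in the same wells as ATP content by CellTiter-Glo luminescence.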

[9] = p53 small molecule agonists, cell-based qHTS assay: qHTS cell viability counter screen (AID 1963581); also: nearly all actives have a fitted effect of over 45% in size
In short: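 p53RE-bla HCT-116 cells were exposed to compounds for 16 h at 37 C; after the beta-lactamase FRET read in the same wells, CellTiter-Glo was added and luminescence (intracellular ATP) read after 30 min at room temperature.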

[10] = p53 small molecule agonists, cell-based qHTS assay (AID 1963582; active = well fitted activation curve with a large enough effect in the signal ratio in the repeat runs, not every such curve was filed as active; the % refers to the signal ratio)
In short: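 p53RE-bla beta-lactamase reporter cells rested 5 h at 37 C/5% CO2, then received compounds in DMSO by pin transfer and were incubated 16 h at 37 C. LiveBLAzer B/G FRET substrate was loaded for 2 h at room temperature before fluorescence reading.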

[11] = molecular target: 5-hydroxytryptamine receptor 2A (Homo sapiens) (UniProt P28223); assay: 5-hydroxytryptamine receptor 2A (HTR2A) small molecule antagonists, cell-based qHTS assay (AID 1963586); also: nearly all actives have a fitted effect of over 45% in size
In short: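 Antagonist-mode intracellular calcium assay: DOI (4 nM) added after 5 min compound pre-incubation at room temperature to dye-loaded HTR2A-CHO cells. Fluorescence followed for 3 min, sampled every second.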

[12] = molecular target: 5-hydroxytryptamine receptor 2A (Homo sapiens) (UniProt P28223); assay: 5-hydroxytryptamine receptor 2A (HTR2A) small molecule agonists, cell-based qHTS assay (AID 1963587); also: nearly all actives have a fitted effect of over 30% in size
In short: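 CHO cells stably expressing human HTR2A, plated 18 h, loaded with calcium dye 1 h at 37 C. Agonist mode: compounds added and intracellular calcium fluorescence recorded kinetically for 2 min at 1 sec intervals.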

[13] = molecular target: Muscarinic acetylcholine receptor M1 (Homo sapiens) (UniProt P11229); assay: Cholinergic receptor muscarinic 1 (CHRM1) small molecule antagonists, cell-based qHTS assay (AID 1963588); also: nearly all actives have a fitted effect of over 40% in size
In short: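 CHRM1-CHO calcium-flux assay, antagonist mode. Cells were seeded 18 h, dye-loaded 1 h at 37 C and given compound for 5 min at RT, then acetylcholine was added at 50nM. FDSS fluorescence was read 3 min; 15 concentrations, three runs.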

[14] = molecular target: Muscarinic acetylcholine receptor M1 (Homo sapiens) (UniProt P11229); assay: Cholinergic receptor muscarinic 1 (CHRM1) small molecule agonists, cell-based qHTS assay (AID 1963589); also: nearly all actives have a fitted effect of over 35% in size
In short: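 CHO cells stably expressing human CHRM1, seeded 18 h at 37 C/5% CO2, dye-loaded 1 h at 37 C, then given compound in agonist mode; intracellular calcium fluorescence read kinetically at 1 s intervals. Fifteen concentrations, three independent runs.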

[15] = cAMP Responsive Elements (CRE) small molecule agonists, cell-based qHTS assay (AID 1963590)
In short: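 CRE-bla HEK 293T cells in DMEM with 10% dialyzed FBS, NEAA, pyruvate and 25 mM HEPES were plated 18 h at 37 C/5% CO2, then exposed to compounds in DMSO for 3 h before LiveBLAzer B/G FRET substrate addition.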

[16] = molecular target: Beta-2 adrenergic receptor (Homo sapiens) (UniProt P07550); assay: Adrenergic beta2 receptor (ADRB2) small molecule antagonists, cell-based qHTS assay (AID 1963592); also: series mostly up to about 92 µM; nearly all actives have a fitted effect of over 50% in size
In short: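 Cells (CHO, stable ADRB2 overexpression) incubated 18-20hr at 37C; compounds added from DMSO; agonist mix (1nM isoproterenol, 100uM IBMX, 25uM Ro-20-1724) added; 0.5hr RT; d2-cAMP and anti-cAMP-cryptate added; 1hr RT; 665/615 nm read.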

[17] = molecular target: D(2) dopamine receptor (Homo sapiens) (UniProt P14416); assay: Dopamine D2 receptor (DRD2) small molecule antagonists, cell-based qHTS assay (AID 1963595; active = well fitted inhibition curve with a large enough effect in the signal ratio in the repeat runs, with a control signal flat; the % refers to the signal ratio)
In short: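 Cells were plated and grown for 24 h at 37 °C. Ro20-1724 (0.1 mM final) went in first, then compound for 10 min. NKH477 (200 nM) with quinpirole (12 nM) followed for 30 min at RT, then HTRF detection reagents for 1 h.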

[18] = cAMP Responsive Elements (CRE) small molecule antagonists, cell-based qHTS assay (AID 1963591; active = well fitted inhibition curve with a large enough effect in the signal ratio in the repeat runs, not every such curve was filed as active; the % refers to the signal ratio)
In short: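 CRE-bla HEK293T cells were plated 18 h at 37 °C/5% CO2, pinned with compound in DMSO, then stimulated with NKH477 at 0.25 uM final for 3 h. LiveBLAzer B/G FRET substrate was added and plates incubated 2 h at room temperature.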

[19] = molecular target: D(2) dopamine receptor (Homo sapiens) (UniProt P14416); assay: Dopamine D2 receptor (DRD2) small molecule agonists, cell-based qHTS assay (AID 1963594); also: nearly all actives have a fitted effect of over 35% in size
In short: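 HEK293 cells stably expressing human DRD2, pre-treated with PDE inhibitor Ro20-1724 (0.1 mM final) and compound 10 min at room temperature, then stimulated with NKH477 (200nM […]) for 30 min. cAMP read by HTRF (665/620 nm).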

[20] = G protein-coupled receptor (GPCR) small molecule agonists, calcium flux assay: HEK293 wild type cell line counter screen (AID 1920065)
In short: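 Cells were plated and cultured 18 h at 37 C/5% CO2, then loaded with calcium dye for 1 h at 37 C. Compounds in DMSO were pin-transferred in agonist mode, and fluorescence (Ex/Em 480/540) was read kinetically for 3 min at 1 s intervals.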

Measured: Potency

Chain of Beta-2 adrenergic receptor (Homo sapiens) (P07550 whole entry, looked up): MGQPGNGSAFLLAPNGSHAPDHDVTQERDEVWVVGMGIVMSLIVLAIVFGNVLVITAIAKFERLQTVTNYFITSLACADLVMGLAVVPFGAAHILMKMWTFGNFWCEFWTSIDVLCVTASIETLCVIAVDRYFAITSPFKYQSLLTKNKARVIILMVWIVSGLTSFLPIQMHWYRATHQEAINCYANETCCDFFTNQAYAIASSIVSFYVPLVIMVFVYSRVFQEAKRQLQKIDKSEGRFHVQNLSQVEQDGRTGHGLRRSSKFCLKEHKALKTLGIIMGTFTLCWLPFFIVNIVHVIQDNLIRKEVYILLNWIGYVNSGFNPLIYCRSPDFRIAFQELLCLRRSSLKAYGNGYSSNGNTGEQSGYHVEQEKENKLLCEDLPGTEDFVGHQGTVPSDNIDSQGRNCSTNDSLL
Chain of D(2) dopamine receptor (Homo sapiens) (P14416 whole entry, looked up): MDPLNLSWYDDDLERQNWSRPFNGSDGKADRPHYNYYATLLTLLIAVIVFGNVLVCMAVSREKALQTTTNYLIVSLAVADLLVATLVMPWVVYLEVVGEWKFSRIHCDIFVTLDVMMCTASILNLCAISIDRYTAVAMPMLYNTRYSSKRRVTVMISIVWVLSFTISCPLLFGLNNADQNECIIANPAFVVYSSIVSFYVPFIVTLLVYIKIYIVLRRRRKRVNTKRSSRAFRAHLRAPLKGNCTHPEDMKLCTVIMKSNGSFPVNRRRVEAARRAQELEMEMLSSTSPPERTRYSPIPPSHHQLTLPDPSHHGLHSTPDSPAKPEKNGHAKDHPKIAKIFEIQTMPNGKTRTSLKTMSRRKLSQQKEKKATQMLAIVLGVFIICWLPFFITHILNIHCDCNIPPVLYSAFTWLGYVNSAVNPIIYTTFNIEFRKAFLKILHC
Chain of KiSS-1 receptor (Homo sapiens) (Q969F8 whole entry, looked up): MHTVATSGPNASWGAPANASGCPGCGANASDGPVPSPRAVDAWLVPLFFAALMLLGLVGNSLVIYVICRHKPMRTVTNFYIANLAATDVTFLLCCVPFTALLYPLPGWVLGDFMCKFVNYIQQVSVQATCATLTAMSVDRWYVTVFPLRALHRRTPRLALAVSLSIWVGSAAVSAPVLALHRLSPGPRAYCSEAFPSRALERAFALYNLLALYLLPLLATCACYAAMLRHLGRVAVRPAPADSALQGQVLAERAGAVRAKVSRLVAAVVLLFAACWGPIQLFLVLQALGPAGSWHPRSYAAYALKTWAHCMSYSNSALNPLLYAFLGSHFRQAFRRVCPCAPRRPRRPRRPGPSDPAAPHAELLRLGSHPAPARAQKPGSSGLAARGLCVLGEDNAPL
Chain of Muscarinic acetylcholine receptor M1 (Homo sapiens) (P11229 whole entry, looked up): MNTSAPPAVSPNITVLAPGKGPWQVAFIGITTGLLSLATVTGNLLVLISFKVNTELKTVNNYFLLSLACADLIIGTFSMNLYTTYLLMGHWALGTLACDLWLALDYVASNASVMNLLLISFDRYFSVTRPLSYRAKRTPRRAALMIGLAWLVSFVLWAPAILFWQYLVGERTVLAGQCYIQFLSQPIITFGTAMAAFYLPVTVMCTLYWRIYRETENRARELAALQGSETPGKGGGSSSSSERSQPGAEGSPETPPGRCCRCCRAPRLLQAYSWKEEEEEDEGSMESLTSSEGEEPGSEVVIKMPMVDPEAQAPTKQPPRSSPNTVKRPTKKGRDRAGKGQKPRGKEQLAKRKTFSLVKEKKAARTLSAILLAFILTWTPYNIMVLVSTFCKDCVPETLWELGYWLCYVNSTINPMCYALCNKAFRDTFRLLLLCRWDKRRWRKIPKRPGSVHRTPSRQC
Chain of Gonadotropin-releasing hormone receptor (Homo sapiens) (P30968 whole entry, looked up): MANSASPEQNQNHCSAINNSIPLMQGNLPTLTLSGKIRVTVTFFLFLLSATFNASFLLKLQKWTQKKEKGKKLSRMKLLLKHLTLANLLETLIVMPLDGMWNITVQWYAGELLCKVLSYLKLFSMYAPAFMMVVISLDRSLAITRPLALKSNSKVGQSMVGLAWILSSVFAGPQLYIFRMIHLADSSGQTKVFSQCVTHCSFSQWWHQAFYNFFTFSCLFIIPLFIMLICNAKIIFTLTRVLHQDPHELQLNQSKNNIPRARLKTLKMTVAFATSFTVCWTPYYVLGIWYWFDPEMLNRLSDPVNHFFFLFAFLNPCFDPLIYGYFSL
Chain of 5-hydroxytryptamine receptor 2A (Homo sapiens) (P28223 whole entry, looked up): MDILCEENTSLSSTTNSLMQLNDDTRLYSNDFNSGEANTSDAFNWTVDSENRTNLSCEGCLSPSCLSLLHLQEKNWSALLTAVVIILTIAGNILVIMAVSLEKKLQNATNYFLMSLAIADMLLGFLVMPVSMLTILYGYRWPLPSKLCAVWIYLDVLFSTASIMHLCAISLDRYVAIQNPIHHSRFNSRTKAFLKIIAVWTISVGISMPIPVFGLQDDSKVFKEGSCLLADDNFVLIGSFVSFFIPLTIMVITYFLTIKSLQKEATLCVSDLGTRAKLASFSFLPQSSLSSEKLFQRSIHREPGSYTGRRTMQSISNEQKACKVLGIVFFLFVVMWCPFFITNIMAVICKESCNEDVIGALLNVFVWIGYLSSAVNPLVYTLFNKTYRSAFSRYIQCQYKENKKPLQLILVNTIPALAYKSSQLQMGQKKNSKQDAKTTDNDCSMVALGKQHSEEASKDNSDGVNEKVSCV

CCCCCCCCC=O
not listed: [18] | [19] | [20]
inactive: all other assays above

CC(=O)N(CC(O)CN(C(C)=O)c1c(I)c(C(=O)NCC(O)CO)c(I)c(C(=O)NCC(O)CO)c1I)c1c(I)c(C(=O)NCC(O)CO)c(I)c(C(=O)NCC(O)CO)c1I (stereo not given)
not listed: [11] | [20]
inactive: all other assays above

CCCCC/C=C\CCC=O
not listed: [13] | [18] | [20]
inactive: all other assays above

NC(CS)C(=O)O (stereo not given)
not listed: [20]
inactive: all other assays above

CC(CNC1CCCCC1)OC(=O)c1ccccc1 (stereo not given)
not listed: [13] | [20]
inactive: all other assays above

NC(CO)C(=O)NNCc1ccc(O)c(O)c1O (stereo not given)
not listed: [16] | [19] | [20]
inactive: all other assays above

CCCCCCCCCCCCCc1ccccc1
not listed: [11] | [20]
inactive: all other assays above

CC(C)OC(=O)C(C(=O)OC(C)C)=C1SC=CS1
not listed: [12] | [18] | [20]
inactive: all other assays above

O=C1c2ccccc2C(=O)C1c1ccc2ccccc2n1
active: [2] 1210 nM
not listed: [5] | [6] | [8]
inactive: all other assays above

CCCCCCCCCCOC(C)=O
not listed: [11] | [20]
inactive: all other assays above

O=C(Nc1ccc([N+](=O)[O-])cc1)Nc1ccc([N+](=O)[O-])cc1
not listed: [11] | [20]
inactive: all other assays above

Nc1cc(C(=O)O)ccc1Cl
not listed: [13] | [15] | [20]
inactive: all other assays above

CC(=O)[C@H]1CC[C@H]2[C@@H]3C=CC4=CC(=O)CC[C@@]4(C)[C@@H]3CC[C@]12C
not listed: [13] | [15] | [19] | [20]
inactive: all other assays above

Brc1ccccn1
not listed: [19] | [20]
inactive: all other assays above
